The subject of assay [1] is TRPC4 beta (transient receptor potential cation channel C4), mouse. Description: TRPC4 cation channel opening, retest – cell-based, Fluo4 calcium, HEK293 TRPC4beta/mu-opioid, duplicates, 10 µM, confirmation (AID 2426;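 active means fluorescence ratio normalized to control raised more than 50% in primary screen plus both repeat runs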). The settings on record: Fluo4 calcium fluorescence, at 10 µM; stronger effect = higher value.
The test system of assay [2] is transient receptor potential cation channel C4 beta (TRPC4), mouse. Description: TRPC4 cation channel opening, second retest – cell-based, second round, Fluo4, HEK293 TRPC4beta/mu-opioid, 1 µM, confirmation (AID 2461;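 active means primary screen active and over 50% activation in each of two duplicate runs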). Particulars: Fluo4 calcium fluorescence, at 1 µM; stronger effect = higher value.
In assay [3] the test system is TRPC4 (transient receptor potential cation channel C4 beta), mouse. Description: potentiation of DAMGO EC20 TRPC4 response – cell-based, second round, Fluo-4, HEK293 TRPC4beta/mu-opioid, 1 µM, confirmation (AID 2554;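 active means primary screen hit whose fluorescence ratio, in both repeats, exceeds the weak agonist control mean by 3 SD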). The settings on record: DAMGO EC20, Fluo-4 calcium flux, at 1 µM; stronger effect = higher value. For orientation: Calcium flux is commonly read through the fluorescence of an indicator in the cells.

Assay [4] relates to TRPC4 beta (transient receptor potential cation channel C4), mouse. Briefly: potentiation of DAMGO EC20 TRPC4 response – cell-based, Fluo-4, HEK293 TRPC4beta/mu-opioid, confirmation (AID 2555;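 active means primary screen hit whose calcium fluorescence ratio, in both repeats, exceeds the weak agonist control mean by 3 SD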). Particulars: DAMGO EC20, Fluo-4 calcium flux, at 10 µM; stronger effect = higher value.
Assay [5] addresses Short transient receptor potential channel 4 (Mus musculus) (UniProt Q9QUQ5). Description: blockers of DAMGO-evoked TRPC4 calcium flux – cell-based, Fluo4, HEK293 TRPC4beta/mu-opioid, confirmation (AID 2636;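 active means calcium signal cut by more than 3 SD below the full-agonist control yet still positive, in both repeats and the earlier primary screen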). Particulars: at 10 µM; stronger effect = higher value.
For assay [6] the target is unchanged. Description: blockers of DAMGO-evoked TRPC4 calcium flux – cell-based, second round, Fluo4, HEK293 TRPC4beta/mu-opioid, 1 µM, confirmation (AID 2637;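 active means calcium signal ratio cut to more than 3 SD under the fully stimulated control mean yet still positive, in both repeats and the primary screen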). The settings on record: at 1 µM; stronger effect = higher value.
Assay [7] has the same target. Briefly: calcium entry via TRPC4 opening agents – cell-based, HEK293 TRPC4/mu-opioid, Fluo-4 calcium, dose response (AID 434937).
Assay [8] shares this target. Description: potentiation of DAMGO-evoked TRPC4 calcium signal – cell-based, HEK293 TRPC4/mu-opioid, Fluo-4 calcium, EC20 DAMGO, dose response (AID 434941;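 active means earlier screen potentiator hit that boosts the TRPC4 ion channel at some dose, with a dose response; inactive means no potentiation, no dose response, or not a prior hit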;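 further: calcium entry triggered by an EC20 dose of DAMGO at the co-expressed mu-opioid receptor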).
Assay [9] has the same target. Description: block of DAMGO-driven TRPC4 calcium entry – cell-based, HEK293 TRPC4/mu-opioid, Fluo-4 calcium, dose response (AID 434942;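 active means primary screen inhibitor hit that blocks the TRPC4 channel at some tested dose, yielding a dose curve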).
In assay [10] the target is Short transient receptor potential channel 6 (Mus musculus) (UniProt Q61143). Description: TRPC6 blockade by TRPC4 inhibitor hits – cell-based, HEK293, membrane potential dye, duplicate, selectivity assay for TRPC4 inhibitor project, confirmation (AID 434948;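 active means active in primary screen and both duplicates, each dropping signal beyond three positive-control SD with fluorescence still positive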). Particulars: HEK293 TRPC6, membrane potential dye fluorescence, at 10 µM, stimulated with maximal-effect acetylcholine; stronger effect = higher value.

Assay [11] has the same target. Briefly: TRPC6 opening by TRPC4 activator hits – cell-based, HEK293, membrane potential dye, duplicate, selectivity assay for TRPC4 activator project, confirmation (AID 434950;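 active means membrane potential signal rise above negative control mean plus 3 SD in both duplicates, also active in the earlier TRPC4 screen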). The settings on record: HEK293 TRPC6, membrane potential fluorescence, at 10 µM; activation: stronger effect = higher value; outcome: activation.
Assay [12] has the same target. Description: positive modulators of mouse TRPC6 channel – HEK293 cells, membrane potential dye, duplicate, selectivity assay for TRPC4 potentiator project, confirmation (AID 434952;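 active means compound raising the membrane signal above positive-control mean plus 3 SD in both repeats, and a primary screen hit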). The settings on record: HEK293 TRPC6, membrane potential dye fluorescence, at 10 µM, maximal acetylcholine added after compound; stronger effect = higher value.
For assay [13], the target named is Short transient receptor potential channel 4 (Mus musculus) (UniProt Q9QUQ5). Briefly: calcium flux activators in TRPC4/5HT1a cells, counter-screen for TRPC4 activator project, cell-based, second counter screen, HEK293 TRPC4/5HT1a, Fluo-4 (AID 434977;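 active means calcium signal rise above buffer-control mean plus 5 SD in both duplicates, and also a hit in the primary screen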). Particulars: Fluo-4 calcium flux, at 10 µM; stronger effect = higher value.
A short description of assay [14]: serotonin-gated TRPC4 signal block – cell-based, second counter screen, HEK293 TRPC4/5HT1a, Fluo-4, counter-screen for TRPC4 inhibitor project, confirmation (AID 434978;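 active means primary screen active whose calcium signal fell more than 3 SD beyond the full-serotonin control mean in both duplicate plates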;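 further: serotonin given first at submaximal then at maximal dose after compound preincubation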). Particulars: Fluo-4 calcium flux, at 10 µM, serotonin added to trigger calcium flux; stronger effect = higher value. Background: Counterscreens check selectivity or assay interference.
In assay [15] the test system is TRPC4 (mouse), co-expressed with 5HT1a in HEK293. Description: enhancement of serotonin-evoked TRPC4 response – cell-based, second counter screen, HEK293 TRPC4/5HT1a, Fluo-4, counter-screen for TRPC4 potentiator project, confirmation (AID 434979;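 active means signal rise over 3 SD above mean of control wells given weak agonist, in both repeats and first screen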). The settings on record: Fluo-4 calcium flux, at 10 µM, serotonin added at its EC20 dose; stronger effect = higher value.
Assay [16] in a line: nonspecific calcium rise without TRPC4 – cell-based, HEK293 mu-opioid receptor line, counter-screen for TRPC4 activator project, confirmation (AID 449723;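 active means hit in primary screen, with calcium signal over 5 SD above buffer well mean in both duplicates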;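 further: counter screen cells carry the mu-opioid receptor alone and lack TRPC4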). Particulars: HEK293 mu-opioid cells, Fluo-4 calcium fluorescence, at 10 µM; stronger effect = higher value.
The nature of assay [17]: nonspecific potentiation of DAMGO calcium response – cell-based, HEK293 mu-opioid receptor line, counter-screen for TRPC4 allosteric potentiator project, confirmation (AID 449724;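 active means calcium signal rise more than 3 SD above the low-dose agonist control mean, in both duplicate plates and the primary screen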;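 further: HEK293 cells carrying mu-opioid receptor only with no TRPC4 channel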). Particulars: HEK293 mu-opioid receptor cells, Fluo-4 calcium flux, at 10 µM, compound added before EC20 DAMGO stimulus; stronger effect = higher value.

For some assays here: Entries with a potency or affinity are not part of this list. Activity calls are given as the source filed them.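 How the source made its calls, unless noted: active means primary screen activator hit with a dose response curve and TRPC4 channel activation at any tested dose; inactive means no activation, no dose response, or not a primary hit.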

Sequence of Short transient receptor potential channel 4 (Mus musculus) (Q9QUQ5 whole entry, looked up): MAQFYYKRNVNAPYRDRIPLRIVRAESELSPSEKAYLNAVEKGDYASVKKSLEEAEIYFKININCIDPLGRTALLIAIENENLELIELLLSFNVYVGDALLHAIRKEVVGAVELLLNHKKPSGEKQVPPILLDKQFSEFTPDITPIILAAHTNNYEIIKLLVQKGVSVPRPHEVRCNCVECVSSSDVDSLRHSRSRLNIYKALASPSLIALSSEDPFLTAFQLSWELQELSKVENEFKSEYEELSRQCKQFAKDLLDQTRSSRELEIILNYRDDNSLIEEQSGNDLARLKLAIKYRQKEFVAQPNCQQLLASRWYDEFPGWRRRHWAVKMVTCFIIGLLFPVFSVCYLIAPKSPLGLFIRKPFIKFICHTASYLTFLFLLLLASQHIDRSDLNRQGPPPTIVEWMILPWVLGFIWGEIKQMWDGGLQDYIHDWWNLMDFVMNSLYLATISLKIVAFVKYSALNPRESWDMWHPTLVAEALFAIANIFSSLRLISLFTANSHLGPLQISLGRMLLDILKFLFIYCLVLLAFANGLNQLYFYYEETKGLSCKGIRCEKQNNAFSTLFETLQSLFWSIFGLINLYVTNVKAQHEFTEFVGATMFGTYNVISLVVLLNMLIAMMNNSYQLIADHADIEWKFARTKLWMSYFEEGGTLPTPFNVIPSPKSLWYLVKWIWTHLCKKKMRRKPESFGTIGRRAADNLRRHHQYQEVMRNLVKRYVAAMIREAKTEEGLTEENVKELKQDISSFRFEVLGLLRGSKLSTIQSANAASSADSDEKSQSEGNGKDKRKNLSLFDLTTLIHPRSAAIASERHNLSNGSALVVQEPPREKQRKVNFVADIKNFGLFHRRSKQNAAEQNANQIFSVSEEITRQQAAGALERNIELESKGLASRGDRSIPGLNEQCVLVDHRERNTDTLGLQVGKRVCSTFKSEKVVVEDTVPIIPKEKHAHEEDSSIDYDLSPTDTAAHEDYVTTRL
Sequence of Short transient receptor potential channel 6 (Mus musculus) (Q61143 whole entry, looked up): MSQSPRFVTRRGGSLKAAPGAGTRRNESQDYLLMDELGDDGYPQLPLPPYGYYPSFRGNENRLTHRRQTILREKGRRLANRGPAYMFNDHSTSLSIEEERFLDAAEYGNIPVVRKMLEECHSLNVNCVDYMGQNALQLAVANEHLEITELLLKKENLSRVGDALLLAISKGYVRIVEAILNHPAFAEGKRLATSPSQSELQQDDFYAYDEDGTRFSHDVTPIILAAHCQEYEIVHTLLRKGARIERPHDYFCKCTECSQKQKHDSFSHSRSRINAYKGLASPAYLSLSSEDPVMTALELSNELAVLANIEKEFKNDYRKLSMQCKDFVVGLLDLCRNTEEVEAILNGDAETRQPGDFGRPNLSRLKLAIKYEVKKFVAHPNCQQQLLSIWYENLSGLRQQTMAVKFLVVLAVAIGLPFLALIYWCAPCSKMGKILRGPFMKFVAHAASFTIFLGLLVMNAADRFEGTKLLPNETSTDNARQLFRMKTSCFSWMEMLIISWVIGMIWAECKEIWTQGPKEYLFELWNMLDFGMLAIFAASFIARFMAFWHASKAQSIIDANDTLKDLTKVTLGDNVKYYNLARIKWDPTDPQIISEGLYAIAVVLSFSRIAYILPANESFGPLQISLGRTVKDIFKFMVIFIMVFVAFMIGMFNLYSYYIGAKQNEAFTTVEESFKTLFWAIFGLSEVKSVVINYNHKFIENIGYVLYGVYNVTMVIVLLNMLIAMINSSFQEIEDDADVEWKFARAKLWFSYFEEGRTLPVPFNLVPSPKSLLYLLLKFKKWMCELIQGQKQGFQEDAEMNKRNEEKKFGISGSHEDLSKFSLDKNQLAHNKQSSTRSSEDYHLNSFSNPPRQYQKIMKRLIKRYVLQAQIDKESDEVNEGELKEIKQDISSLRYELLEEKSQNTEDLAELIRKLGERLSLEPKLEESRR

In the case of `O=C(NCCc1ccccc1)c1cnc2ccccc2n1`, the result in assay [1], in assay [2], in [3], in assay [5], in assay [6] and in assay [7] was inactive. In addition, the result in [8], in assay [9], in assay [10], in assay [11], in assay [12] and in assay [13] was inactive. Besides, the result in assay [14], in assay [16] and in assay [17] was inactive. In addition, the potentiation was 19% (active) in assay [4] and 27.4% (active) in assay [15].
On to `Cc1ccc(CNC(=O)CCC2CCCN(Cc3cc4ccccc4o3)C2)o1` (configuration not stated), for which the result in [1], in assay [2], in assay [3], in assay [4], in assay [5] and in assay [6] was inactive. Also, the outcome in [7], in [8], in assay [9], in assay [10], in assay [11] and in assay [12] was inactive. For the same compound, the outcome in [13], in assay [14], in assay [15], in assay [16] and in [17] was inactive.
For `CN(CC(=O)Nc1ccc(F)cc1)C(=O)COC(=O)c1ccccc1`, the result in assay [1], in assay [2], in [5], in [6], in assay [7] and in assay [8] was inactive. Moreover, the outcome in assay [9], in [10], in assay [11], in [12], in [13] and in [14] was inactive. Moreover, the outcome in assay [16] and in assay [17] was inactive. Besides, the potentiation in assay [3] was 27% (active); in [4], 25% (active); in [15], 23.8% (active).
For `N#Cc1ccc(-c2ccccc2)nc1SCCN1CCOCC1`, the result in assay [1], in [2], in assay [3], in assay [4], in [5] and in assay [6] was inactive. Moreover, the outcome in [7], in assay [8], in assay [9], in assay [10], in assay [11] and in assay [12] was inactive. In addition, the result in assay [13], in assay [14], in assay [16] and in assay [17] was inactive. Moreover, the potentiation in [15] was 17.3% (active).
As for `C=CCc1cc(Cl)ccc1OCCCn1ccnc1`, the result in [1], in assay [2], in [4], in assay [5], in [6] and in assay [7] was inactive. Moreover, the result in [8], in assay [9], in assay [10], in [11], in assay [12] and in assay [13] was inactive. Moreover, the outcome in [14], in [15], in assay [16] and in [17] was inactive. Also, the potentiation in assay [3] was 9% (active).
Regarding `COc1cc(CNC2CCCCCCC2)cc(Br)c1OCC#N`, the result in assay [1], in [2], in [3], in assay [4], in assay [5] and in assay [6] was inactive. The result in [7], in [8], in [9], in [10], in assay [11] and in [12] was inactive. In addition, the outcome in assay [13], in [14], in assay [15], in [16] and in assay [17] was inactive.
For `CC(=O)N1CC(c2ccccc2)C(c2ccc(Cl)cc2)=N1` (configuration not stated), the result in [1], in [2], in assay [3], in assay [4], in assay [5] and in assay [6] was inactive. For the same compound, the result in assay [7], in assay [8], in [9], in [10], in assay [11] and in assay [12] was inactive. Also, the outcome in assay [13], in assay [14], in assay [15], in assay [16] and in assay [17] was inactive.
Turning to `Cc1ccsc1C(=O)OCC(=O)NCCNC(=O)COC(=O)c1sccc1C`, the outcome in assay [1], in [2], in assay [3], in [4], in assay [5] and in assay [6] was inactive. Further, the result in assay [7], in assay [8], in assay [9], in assay [10], in assay [11] and in assay [12] was inactive. Also, the outcome in assay [13], in assay [14], in assay [15], in assay [16] and in [17] was inactive.
For the compound `COc1ccc(C(=O)NNC(=O)CN2CCC(n3nnc4cc(C)ccc43)CC2)cc1`, the outcome in [1], in assay [2], in [5], in [6], in [7] and in [8] was inactive. For the same compound, the result in assay [9], in [10], in assay [11], in [12], in assay [13] and in assay [14] was inactive. The result in assay [15], in [16] and in [17] was inactive. Besides, the potentiation is 15% (active) in assay [3] and 28% (active) in [4].
As to `CC(C)c1cccc(OCCCCN(C)C)c1`, the outcome in assay [1], in [2], in assay [5], in assay [6], in assay [7] and in assay [8] was inactive. Moreover, the result in assay [9], in assay [10], in assay [11], in assay [12], in assay [13] and in assay [14] was inactive. In addition, the result in assay [16] and in assay [17] was inactive. Moreover, the potentiation in assay [3] was 9% (active); in assay [4] it was 20% (active); in assay [15], 16.2% (active).
On to `Cc1oc(-c2ccc(Cl)cc2)nc1CS(=O)CC(=O)NCCCN(C)C1CCCCC1` (configuration not stated), for which the result in assay [1], in assay [2], in [3], in [4], in assay [5] and in assay [6] was inactive. The result in assay [7], in assay [8], in assay [9], in [10], in assay [11] and in [12] was inactive. The result in assay [13], in assay [14], in [15], in assay [16] and in [17] was inactive.
With `C=C(C)COc1ccc(-c2nc(N)ncc2-c2ccccc2OC)c(O)c1`, the result in assay [1], in assay [2], in assay [3], in [4], in assay [5] and in assay [6] was inactive. The result in [7], in assay [8], in assay [9], in [10], in [11] and in assay [12] was inactive. For the same compound, the result in [13], in [14], in [16] and in assay [17] was inactive. For the same compound, in [15], the potentiation was 8.86% (active).
What is called inhibition is the relative decrease from the control value, in per cent. On to `COc1cc(=O)n2c(-c3ccccc3)csc2n1`, for which the result in assay [1], in assay [2], in assay [3], in assay [4], in [6] and in [7] was inactive. In addition, the result in assay [8], in assay [9], in assay [10], in [11], in [12] and in assay [13] was inactive. Moreover, the outcome in [14], in [15], in [16] and in assay [17] was inactive. Further, the inhibition in assay [5] was 39% (active).
As for `O=C(O)CCC(=O)N1CCN(c2nc3ccccc3s2)CC1`, the outcome in assay [1], in assay [2], in [3], in assay [5], in [6] and in assay [7] was inactive. The result in assay [8], in [9], in [10], in [11], in [12] and in assay [13] was inactive. In addition, the result in assay [14], in assay [16] and in [17] was inactive. The potentiation is 11% (active) in assay [4] and 21.2% (active) in assay [15].
For the compound `O=[N+]([O-])c1ccc(CN2CCN(c3nc4ccccc4s3)CC2)cc1`, the outcome in assay [1], in assay [2], in assay [3], in assay [5], in assay [6] and in [7] was inactive. In addition, the outcome in [8], in assay [9], in assay [10], in [11], in [12] and in [13] was inactive. In addition, the result in assay [14], in assay [16] and in assay [17] was inactive. Besides, the potentiation is 7% (active) in assay [4] and 17.5% (active) in [15].
For the compound `CCN(CCNC(=O)C1CCCN(c2ncnc3c2nc2n3CCCCC2)C1)Cc1ccccc1` (configuration not stated), the outcome in assay [1], in assay [2], in assay [5], in assay [6], in assay [7] and in [8] was inactive. The result in assay [9], in [10], in assay [11], in assay [12], in assay [13] and in assay [14] was inactive. The result in [15], in assay [16] and in assay [17] was inactive. In addition, the potentiation in [3] was 18% (active); in assay [4], 10% (active).
